Test in all cases: PBM; 200 nM protein, PBS
Details in all cases: dsDNA, one strand shown

For assay [1], the target named is HESX1 (Homo sapiens, UniProt Q9UBX0 95-180, R165K).
Assay [2] addresses T1, NKX2-4 (Homo sapiens, UniProt Q9H2Z4 175-261, P217L).
T1 sequence: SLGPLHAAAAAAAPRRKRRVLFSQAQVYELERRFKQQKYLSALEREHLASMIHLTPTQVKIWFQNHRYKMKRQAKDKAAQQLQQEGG

The target of assay [3] is T2, NKX2-4 (Homo sapiens, UniProt Q9H2Z4 175-261, T231S).
T2 sequence: T1 sequence with L43P, T57S

For assay [4], the target named is T3, NKX2-4 (Homo sapiens, UniProt Q9H2Z4 175-261).
T3 sequence: T1 sequence with L43P

The target in assay [5] is HESX1 (Homo sapiens, UniProt Q9UBX0 95-180).
Sequence of HESX1 (Homo sapiens, UniProt Q9UBX0 95-180) (Q9UBX0 95-180): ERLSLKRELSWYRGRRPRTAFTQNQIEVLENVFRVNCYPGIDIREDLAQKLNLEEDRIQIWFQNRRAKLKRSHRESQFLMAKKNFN
Assay [6] has as its target ALX1 (Homo sapiens, UniProt Q15699 118-204, L144V).
Assay [7] has as its target ALX1 (Homo sapiens, UniProt Q15699 118-204, L144R).
Assay [8] has as its target T4, NKX2-4 (Homo sapiens, UniProt Q9H2Z4 175-261, R246Q).
T4 sequence: T1 sequence with L43P, R72Q

Assay [9] addresses HESX1 (Homo sapiens, UniProt Q9UBX0 95-180, R109Q).
The target in assay [10] is HESX1 (Homo sapiens, UniProt Q9UBX0 95-180, P111T).
Sequence of HESX1 (Homo sapiens, UniProt Q9UBX0 95-180, P111T) (Q9UBX0 95-180 P111T): as the sequence (Q9UBX0 95-180) above, with P17T counted along it
Assay [11] concerns the target HESX1 (Homo sapiens, UniProt Q9UBX0 95-180, F115L).
For assay [12], the target named is ALX1 (Homo sapiens, UniProt Q15699 118-204).
Sequence of ALX1 (Homo sapiens, UniProt Q15699 118-204) (Q15699 118-204): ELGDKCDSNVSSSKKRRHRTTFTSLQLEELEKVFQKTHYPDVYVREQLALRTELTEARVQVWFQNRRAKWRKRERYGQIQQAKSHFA
The target in assay [13] is T5, SIX6 (Homo sapiens, UniProt O95475 114-200, L167I).
T5 sequence: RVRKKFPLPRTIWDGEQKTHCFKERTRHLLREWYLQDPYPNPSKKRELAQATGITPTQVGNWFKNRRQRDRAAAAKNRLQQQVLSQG

Assay [14] concerns the target T6, SIX6 (Homo sapiens, UniProt O95475 114-200, L143V).
T6 sequence: T5 sequence with L30V, I54L

The target of assay [15] is T7, SIX6 (Homo sapiens, UniProt O95475 114-200, H141N).
T7 sequence: T5 sequence with H28N, I54L

Assay [16] addresses T8, SIX6 (Homo sapiens, UniProt O95475 114-200, T165P).
T8 sequence: T5 sequence with T52P, I54L

Assay [17] deals with T9, SIX6 (Homo sapiens, UniProt O95475 114-200, L167M).
T9 sequence: T5 sequence with I54M

Assay [18] concerns the target T10, SIX6 (Homo sapiens, UniProt O95475 114-200, L143M).
T10 sequence: T5 sequence with L30M, I54L

Assay [19] deals with T11, SIX6 (Homo sapiens, UniProt O95475 114-200, L143I).
T11 sequence: T5 sequence with L30I, I54L

Assay [20] has as its target T12, SIX6 (Homo sapiens, UniProt O95475 114-200, T165G).
T12 sequence: T5 sequence with T52G, I54L

The target in assay [21] is T13, SIX6 (Homo sapiens, UniProt O95475 114-200, T139Q).
T13 sequence: T5 sequence with T26Q, I54L

The target in assay [22] is T14, SIX6 (Homo sapiens, UniProt O95475 114-200, T165A).
T14 sequence: T5 sequence with T52A, I54L

Assay [23] has as its target T15, SIX6 (Homo sapiens, UniProt O95475 114-200, L167V).
T15 sequence: T5 sequence with I54V

The target of assay [24] is T16, SIX6 (Homo sapiens, UniProt O95475 114-200).
T16 sequence: T5 sequence with I54L

Assay [25] deals with T17, SIX6 (Homo sapiens, UniProt O95475 114-200, T165I).
T17 sequence: T5 sequence with T52I, I54L

The target in assay [26] is T18, VENTX (Homo sapiens, UniProt O95231 78-163, R121Q).
T18 sequence: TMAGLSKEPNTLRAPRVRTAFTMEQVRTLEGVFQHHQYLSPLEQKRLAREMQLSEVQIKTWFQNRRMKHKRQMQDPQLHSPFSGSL

For assay [27], the target named is T19, VENTX (Homo sapiens, UniProt O95231 78-163).
T19 sequence: T18 sequence with Q44R

Assay [28] has as its target HOXA7 (Homo sapiens, UniProt P31268 116-202).
For assay [29], the target named is T20, VENTX (Homo sapiens, UniProt O95231 78-163, Y115F).
T20 sequence: T18 sequence with Y38F, Q44R

The target of assay [30] is VAX1 (Homo sapiens, UniProt Q5SQQ9 86-172).
Sequence of VAX1 (Homo sapiens, UniProt Q5SQQ9 86-172) (Q5SQQ9 86-172): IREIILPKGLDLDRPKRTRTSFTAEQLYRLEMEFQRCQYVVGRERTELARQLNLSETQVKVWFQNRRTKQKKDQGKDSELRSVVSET
The target of assay [31] is VAX1 (Homo sapiens, UniProt Q5SQQ9 86-172, T142I).
Sequence of VAX1 (Homo sapiens, UniProt Q5SQQ9 86-172, T142I) (Q5SQQ9 86-172 T142I): as the sequence (Q5SQQ9 86-172) above, with T57I counted along it
The target of assay [32] is HOXA7 (Homo sapiens, UniProt P31268 116-202, W177C).
Sequence of HOXA7 (Homo sapiens, UniProt P31268 116-202, W177C) (P31268 116-202 W177C): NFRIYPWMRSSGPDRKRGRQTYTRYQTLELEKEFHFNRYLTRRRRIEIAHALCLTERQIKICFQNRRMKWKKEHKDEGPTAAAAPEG
Assay [33] concerns the target VAX1 (Homo sapiens, UniProt Q5SQQ9 86-172, K157R).

Numbering of substitutions follows the chain as printed.

Sequence of HESX1 (Homo sapiens, UniProt Q9UBX0 95-180, F115L) (Q9UBX0 95-180 F115L): as the sequence (Q9UBX0 95-180) above, with F21L counted along it
Sequence of HESX1 (Homo sapiens, UniProt Q9UBX0 95-180, R165K) (Q9UBX0 95-180 R165K): as the sequence (Q9UBX0 95-180) above, with R71K counted along it
Sequence of HESX1 (Homo sapiens, UniProt Q9UBX0 95-180, R109Q) (Q9UBX0 95-180 R109Q): as the sequence (Q9UBX0 95-180) above, with R15Q counted along it
Sequence of VAX1 (Homo sapiens, UniProt Q5SQQ9 86-172, K157R) (Q5SQQ9 86-172 K157R): as the sequence (Q5SQQ9 86-172) above, with K72R counted along it
Sequence of ALX1 (Homo sapiens, UniProt Q15699 118-204, L144R) (Q15699 118-204 L144R): as the sequence (Q15699 118-204) above, with L27R counted along it
Sequence of HOXA7 (Homo sapiens, UniProt P31268 116-202) (P31268 116-202): as the sequence (P31268 116-202 W177C) above, with C62W counted along it
Sequence of ALX1 (Homo sapiens, UniProt Q15699 118-204, L144V) (Q15699 118-204 L144V): as the sequence (Q15699 118-204) above, with L27V counted along it

In the case of ACGCTGCG, the binding signal was 6.32 upbm affinity estimate (log intensity, higher = more binding, comparable within an allelic series) with HESX1 [1]; 9.63 upbm affinity estimate (log intensity, higher = more binding, comparable within an allelic series) with NKX2-4 [2]; 9.6 upbm affinity estimate (log intensity, higher = more binding, comparable within an allelic series) with NKX2-4 [3]; 9.57 upbm affinity estimate (log intensity, higher = more binding, comparable within an allelic series) in the assay with NKX2-4 [4]; 6.32 upbm affinity estimate (log intensity, higher = more binding, comparable within an allelic series) with HESX1 [5]; 6.28 upbm affinity estimate (log intensity, higher = more binding, comparable within an allelic series) in the assay with ALX1 [6]. Moreover, the binding signal with ALX1 [7] was 6.23 upbm affinity estimate (log intensity, higher = more binding, comparable within an allelic series); with NKX2-4 [8] it was 9.58 upbm affinity estimate (log intensity, higher = more binding, comparable within an allelic series); with HESX1 [9], 6.51 upbm affinity estimate (log intensity, higher = more binding, comparable within an allelic series); in the assay with HESX1 [10] it was 6.42 upbm affinity estimate (log intensity, higher = more binding, comparable within an allelic series); with HESX1 [11], 6.51 upbm affinity estimate (log intensity, higher = more binding, comparable within an allelic series); in the assay with ALX1 [12], 6.21 upbm affinity estimate (log intensity, higher = more binding, comparable within an allelic series).
As to CGCGTAGC, the binding signal with HESX1 [1] is 6.51 upbm affinity estimate (log intensity, higher = more binding, comparable within an allelic series); in the assay with SIX6 [13], 9.05 upbm affinity estimate (log intensity, higher = more binding, comparable within an allelic series); with SIX6 [14], 8.9 upbm affinity estimate (log intensity, higher = more binding, comparable within an allelic series); with SIX6 [15], 9.02 upbm affinity estimate (log intensity, higher = more binding, comparable within an allelic series); with SIX6 [16], 9.03 upbm affinity estimate (log intensity, higher = more binding, comparable within an allelic series); in the assay with SIX6 [17], 8.94 upbm affinity estimate (log intensity, higher = more binding, comparable within an allelic series). Also, the binding signal is 8.94 upbm affinity estimate (log intensity, higher = more binding, comparable within an allelic series) with SIX6 [18]; 8.99 upbm affinity estimate (log intensity, higher = more binding, comparable within an allelic series) in the assay with SIX6 [19]; 9.13 upbm affinity estimate (log intensity, higher = more binding, comparable within an allelic series) with SIX6 [20]; 6.55 upbm affinity estimate (log intensity, higher = more binding, comparable within an allelic series) with HESX1 [5]; 9.19 upbm affinity estimate (log intensity, higher = more binding, comparable within an allelic series) with SIX6 [21]; 9.02 upbm affinity estimate (log intensity, higher = more binding, comparable within an allelic series) with SIX6 [22]. For the same sequence, the binding signal in the assay with SIX6 [23] is 8.99 upbm affinity estimate (log intensity, higher = more binding, comparable within an allelic series); in the assay with HESX1 [9] it was 6.51 upbm affinity estimate (log intensity, higher = more binding, comparable within an allelic series); in the assay with SIX6 [24] it was 9 upbm affinity estimate (log intensity, higher = more binding, comparable within an allelic series); with SIX6 [25] it was 8.98 upbm affinity estimate (log intensity, higher = more binding, comparable within an allelic series); with HESX1 [10], 6.44 upbm affinity estimate (log intensity, higher = more binding, comparable within an allelic series); with HESX1 [11], 6.54 upbm affinity estimate (log intensity, higher = more binding, comparable within an allelic series).
Turning to CCCCCAGC, the binding signal with HESX1 [1] was 6.28 upbm affinity estimate (log intensity, higher = more binding, comparable within an allelic series); in the assay with VENTX [26], 7.89 upbm affinity estimate (log intensity, higher = more binding, comparable within an allelic series); with VENTX [27] it was 8.03 upbm affinity estimate (log intensity, higher = more binding, comparable within an allelic series); with HOXA7 [28] it was 8.08 upbm affinity estimate (log intensity, higher = more binding, comparable within an allelic series); in the assay with VENTX [29], 7.96 upbm affinity estimate (log intensity, higher = more binding, comparable within an allelic series); in the assay with HESX1 [5], 6.22 upbm affinity estimate (log intensity, higher = more binding, comparable within an allelic series). For the same sequence, the binding signal was 6.3 upbm affinity estimate (log intensity, higher = more binding, comparable within an allelic series) with HESX1 [9]; 7.08 upbm affinity estimate (log intensity, higher = more binding, comparable within an allelic series) with VAX1 [30]; 6.31 upbm affinity estimate (log intensity, higher = more binding, comparable within an allelic series) with HESX1 [10]; 6.46 upbm affinity estimate (log intensity, higher = more binding, comparable within an allelic series) with HESX1 [11]; 7.15 upbm affinity estimate (log intensity, higher = more binding, comparable within an allelic series) in the assay with VAX1 [31]; 8.17 upbm affinity estimate (log intensity, higher = more binding, comparable within an allelic series) with HOXA7 [32]. Moreover, in the assay with VAX1 [33], the binding signal was 6.96 upbm affinity estimate (log intensity, higher = more binding, comparable within an allelic series).
